In PubChem BioAssay (Tox21):
Inconclusive results are not listed. Activity calls are given as the source filed them. Unless noted, calls come from the whole dose curve; as a rule, active = well fitted curve in the direction sought with a large enough effect in the repeat runs; inconclusive = weak or mixed curves; inactive = no such curve, though single readings can be large; an effect the other way counts as inactive or inconclusive.

Key:
[1] = target: Estrogen receptor beta (Homo sapiens) (UniProt Q92731); test: qHTS assay to identify small molecule antagonists of the estrogen receptor beta (ER-beta) signaling pathway (AID 1259378; active = well fitted inhibition curve with a large enough effect in the signal ratio in the repeat runs, not every such curve was filed as active; the % refers to the signal ratio)
Chain of Estrogen receptor beta (Homo sapiens) (Q92731 whole entry, looked up): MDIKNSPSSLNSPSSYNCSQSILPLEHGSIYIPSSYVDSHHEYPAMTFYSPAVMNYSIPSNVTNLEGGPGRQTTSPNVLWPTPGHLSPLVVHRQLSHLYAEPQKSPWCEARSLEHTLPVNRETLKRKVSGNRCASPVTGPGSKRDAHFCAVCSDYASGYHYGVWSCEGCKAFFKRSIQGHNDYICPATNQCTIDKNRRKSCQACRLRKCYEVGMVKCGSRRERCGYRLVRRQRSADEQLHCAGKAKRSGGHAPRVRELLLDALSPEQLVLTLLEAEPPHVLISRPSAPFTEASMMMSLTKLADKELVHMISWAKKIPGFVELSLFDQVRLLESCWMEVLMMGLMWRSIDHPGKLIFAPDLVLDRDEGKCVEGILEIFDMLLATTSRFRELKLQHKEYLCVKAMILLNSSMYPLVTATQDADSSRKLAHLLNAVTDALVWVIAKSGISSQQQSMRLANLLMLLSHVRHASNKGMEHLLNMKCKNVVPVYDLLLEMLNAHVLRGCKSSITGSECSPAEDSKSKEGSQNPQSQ
Summary of the method: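 ER-beta-UAS-bla HEK293T cells in 2% charcoal-stripped FBS medium treated with compound plus 1nM final 17-beta-estradiol for 16 hr at 37C. Beta-lactamase reporter read by FRET substrate fluorescence after 2 hours at room temperature.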

[2] = qHTS assay to identify small molecule agonists of the androgen receptor (AR) signaling pathway in the presence of an antagonist - cell viability counter screen (AID 1259379);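 note: MDA-kb2 human breast cancer cells carrying an MMTV luciferase reporter; series mostly up to about 92 µM; nearly all actives have a fitted effect of over 25% in size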
Summary of the method: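 Cells: MDA-kb2 (MMTV-luc, AR and GR elements), 3,000/well, 5 hr settle. Added: nilutamide 3.0uM final, then compounds (15 conc.). Incubation: 16 hr, 37C, no CO2. Read-out: CellTiter-Fluor, 1 hr, fluorescence.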

[3] = qHTS assay to identify small molecule agonists of the estrogen receptor beta (ER-beta) signaling pathway - cell viability counter screen (AID 1259380); note: nearly all actives have a fitted effect of over 30% in size
Summary of the method: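 HEK293T ER-beta-UAS-bla; 2% CS-FBS; 6 hr pre-plate, 16 hr cpd at 37C/5% CO2; LiveBLAzer read first, then CellTiter-Glo 30 min RT, luminescence.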

[4] = qHTS assay to identify small molecule antagonists of the estrogen receptor beta (ER-beta) signaling pathway - cell viability counter screen (AID 1259382); note: series mostly up to about 92 µM; nearly all actives have a fitted effect of over 55% in size
Summary of the method: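 Cells: ER-beta-UAS-bla HEK293T, 2,000/well, 2% CS-FBS, 6 hr settle. Cpd + E2 (1nM final), 16 hr, 37C/5% CO2. Bla FRET substrate 2 hr RT, then CellTiter-Glo 30 min RT, luminescence.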

[5] = qHTS assay to identify small molecule agonists or antagonists of the thyroid stimulating hormone receptor (TSHR) signaling pathway - wild type cell line counter screen (AID 1259384; calls by dose curve)
Summary of the method: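 Wild-type Hek293 cells, 800/well, 18 h at 37C, then compound with Ro20-1724 for 30 min RT. cAMP by HTRF (cAMP-d2/anti-cAMP cryptate), 1 h RT, fluorescence read. 15 concentrations, triplicates.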

[6] = target: Thyrotropin receptor (Homo sapiens) (UniProt P16473); test: qHTS assay to identify small molecule antagonists of the thyroid stimulating hormone receptor (TSHR) signaling pathway (AID 1259385; calls by dose curve; note: nearly all actives have a fitted effect of over 20% in size)
Chain of Thyrotropin receptor (Homo sapiens) (P16473 whole entry, looked up): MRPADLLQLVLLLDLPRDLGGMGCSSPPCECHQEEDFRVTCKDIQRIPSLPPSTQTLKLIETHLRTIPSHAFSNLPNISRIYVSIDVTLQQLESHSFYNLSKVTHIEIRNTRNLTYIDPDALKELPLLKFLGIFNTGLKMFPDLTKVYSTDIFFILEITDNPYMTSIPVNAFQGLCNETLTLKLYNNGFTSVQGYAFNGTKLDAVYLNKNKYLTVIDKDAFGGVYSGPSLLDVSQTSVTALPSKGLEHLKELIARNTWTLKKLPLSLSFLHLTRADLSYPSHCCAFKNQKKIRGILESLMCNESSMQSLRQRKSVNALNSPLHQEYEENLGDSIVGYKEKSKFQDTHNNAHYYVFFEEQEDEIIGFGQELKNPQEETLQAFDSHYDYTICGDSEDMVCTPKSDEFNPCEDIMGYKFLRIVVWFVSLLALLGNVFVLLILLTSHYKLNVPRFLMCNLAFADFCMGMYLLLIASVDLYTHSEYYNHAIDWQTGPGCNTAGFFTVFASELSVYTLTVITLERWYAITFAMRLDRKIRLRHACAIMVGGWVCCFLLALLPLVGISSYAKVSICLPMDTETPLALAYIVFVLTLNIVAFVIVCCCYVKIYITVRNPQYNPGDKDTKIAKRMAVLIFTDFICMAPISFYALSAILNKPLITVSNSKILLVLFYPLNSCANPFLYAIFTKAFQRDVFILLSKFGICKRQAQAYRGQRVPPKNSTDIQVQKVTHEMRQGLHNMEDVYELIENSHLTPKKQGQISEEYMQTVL
Summary of the method: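 TSHR-HEK293 cells (800/well) plated 18 h, then compounds with Ro20-1724 and TSH at 1.5 ng/mL final, 30 min at room temperature. cAMP quantified by HTRF (cAMP-d2/anti-cAMP-cryptate, 1 h); 15 concentrations in triplicate.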

[7] = qHTS assay to identify small molecule agonists of the estrogen receptor alpha (ER-alpha) signaling pathway in the presence of an antagonist - cell viability counter screen (AID 1259386);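 note: series mostly up to about 92 µM; cells exposed to compounds for 22 h at 37 °C before the viability read; nearly all actives have a fitted effect of over 30% in size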
Summary of the method: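 VM7Luc4E2, stripped-serum pre-culture 5 d; 24hr plating; +ICI-182,780 10.0nM final; cpds 15 conc, 22hr, 37C/5% CO2; CellTiter-Fluor added at 21hr, fluorescence 1hr later.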

[8] = target: Progesterone receptor (Homo sapiens) (UniProt P06401); test: qHTS assay to identify small molecule agonists of the progesterone receptor (PR) signaling pathway (AID 1346784; calls by dose curve; note: nearly all actives have a fitted effect of over 30% in size)
Chain of Progesterone receptor (Homo sapiens) (P06401 whole entry, looked up): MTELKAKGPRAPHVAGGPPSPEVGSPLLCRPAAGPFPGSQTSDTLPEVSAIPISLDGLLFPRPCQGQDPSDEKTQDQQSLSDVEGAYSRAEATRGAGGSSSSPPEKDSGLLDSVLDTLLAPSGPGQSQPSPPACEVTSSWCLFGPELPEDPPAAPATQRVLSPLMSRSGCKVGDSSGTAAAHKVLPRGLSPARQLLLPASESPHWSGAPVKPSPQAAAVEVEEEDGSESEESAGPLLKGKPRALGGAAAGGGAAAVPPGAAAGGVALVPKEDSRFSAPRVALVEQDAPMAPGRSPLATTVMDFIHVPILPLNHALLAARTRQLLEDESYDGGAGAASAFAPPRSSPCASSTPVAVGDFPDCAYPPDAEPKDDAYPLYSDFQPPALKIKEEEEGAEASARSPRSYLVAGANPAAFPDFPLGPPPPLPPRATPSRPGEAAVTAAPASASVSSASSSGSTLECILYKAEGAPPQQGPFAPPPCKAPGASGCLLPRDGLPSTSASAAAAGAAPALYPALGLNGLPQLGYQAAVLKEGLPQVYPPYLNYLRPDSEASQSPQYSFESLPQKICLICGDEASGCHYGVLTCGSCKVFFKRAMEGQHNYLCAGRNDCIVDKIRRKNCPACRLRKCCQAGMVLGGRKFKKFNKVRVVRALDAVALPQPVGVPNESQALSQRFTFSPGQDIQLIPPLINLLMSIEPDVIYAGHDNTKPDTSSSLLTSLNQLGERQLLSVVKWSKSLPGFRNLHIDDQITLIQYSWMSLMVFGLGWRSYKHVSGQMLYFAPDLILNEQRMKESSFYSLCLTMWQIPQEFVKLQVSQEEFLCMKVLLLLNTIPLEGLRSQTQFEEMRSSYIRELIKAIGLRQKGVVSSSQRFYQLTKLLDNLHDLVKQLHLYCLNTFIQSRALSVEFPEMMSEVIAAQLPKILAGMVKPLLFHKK
Summary of the method: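 HEK 293T PR-UAS-bla reporter cells, 2% charcoal-stripped FBS; 6 hr settle at 37C/5% CO2, compound (DMSO) 16 hr, LiveBLAzer B/G FRET substrate 2 hr RT, fluorescence intensity read.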

[9] = target: Estrogen receptor (Homo sapiens) (UniProt P03372); test: qHTS assay to identify small molecule agonists of the estrogen receptor alpha (ER-alpha) signaling pathway in the presence of an antagonist (AID 1259383; calls by dose curve; note: top concentration of the series differs between compounds; nearly all actives have a fitted effect of over 15% in size)
Chain of Estrogen receptor (Homo sapiens) (P03372 whole entry, looked up): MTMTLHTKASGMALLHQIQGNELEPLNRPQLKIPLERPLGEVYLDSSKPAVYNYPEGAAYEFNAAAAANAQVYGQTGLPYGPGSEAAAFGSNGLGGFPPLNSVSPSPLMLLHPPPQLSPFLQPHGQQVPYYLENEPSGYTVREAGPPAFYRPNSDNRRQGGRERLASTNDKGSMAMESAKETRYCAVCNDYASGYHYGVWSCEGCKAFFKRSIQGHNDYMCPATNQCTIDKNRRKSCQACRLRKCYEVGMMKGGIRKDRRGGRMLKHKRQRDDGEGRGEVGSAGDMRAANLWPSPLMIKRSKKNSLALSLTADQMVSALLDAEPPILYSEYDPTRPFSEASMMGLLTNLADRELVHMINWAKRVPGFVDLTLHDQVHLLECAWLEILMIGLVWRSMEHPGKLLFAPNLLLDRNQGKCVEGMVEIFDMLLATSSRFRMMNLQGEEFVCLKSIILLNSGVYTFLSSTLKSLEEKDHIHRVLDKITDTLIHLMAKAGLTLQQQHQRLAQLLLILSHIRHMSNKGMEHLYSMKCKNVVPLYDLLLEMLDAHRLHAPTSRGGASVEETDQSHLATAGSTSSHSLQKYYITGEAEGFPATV
Summary of the method: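 VM7Luc4E2, endog. ER-alpha + 4×ERE-luc; charcoal-stripped FBS, phenol red-free, 5 d; 24hr plating; +10.0nM ICI-182,780 (final); cpds 15 conc, 22hr, 37C/5% CO2; ONE-Glo luminescence.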

[10] = target: Androgen receptor (Homo sapiens) (UniProt P10275); test: qHTS assay to identify small molecule agonists of the androgen receptor (AR) signaling pathway in the presence of an antagonist (AID 1259381; calls by dose curve; note: nearly all actives have a fitted effect of over 15% in size; note: potency is the fitted concentration of half-maximal effect)
Chain of Androgen receptor (Homo sapiens) (P10275 whole entry, looked up): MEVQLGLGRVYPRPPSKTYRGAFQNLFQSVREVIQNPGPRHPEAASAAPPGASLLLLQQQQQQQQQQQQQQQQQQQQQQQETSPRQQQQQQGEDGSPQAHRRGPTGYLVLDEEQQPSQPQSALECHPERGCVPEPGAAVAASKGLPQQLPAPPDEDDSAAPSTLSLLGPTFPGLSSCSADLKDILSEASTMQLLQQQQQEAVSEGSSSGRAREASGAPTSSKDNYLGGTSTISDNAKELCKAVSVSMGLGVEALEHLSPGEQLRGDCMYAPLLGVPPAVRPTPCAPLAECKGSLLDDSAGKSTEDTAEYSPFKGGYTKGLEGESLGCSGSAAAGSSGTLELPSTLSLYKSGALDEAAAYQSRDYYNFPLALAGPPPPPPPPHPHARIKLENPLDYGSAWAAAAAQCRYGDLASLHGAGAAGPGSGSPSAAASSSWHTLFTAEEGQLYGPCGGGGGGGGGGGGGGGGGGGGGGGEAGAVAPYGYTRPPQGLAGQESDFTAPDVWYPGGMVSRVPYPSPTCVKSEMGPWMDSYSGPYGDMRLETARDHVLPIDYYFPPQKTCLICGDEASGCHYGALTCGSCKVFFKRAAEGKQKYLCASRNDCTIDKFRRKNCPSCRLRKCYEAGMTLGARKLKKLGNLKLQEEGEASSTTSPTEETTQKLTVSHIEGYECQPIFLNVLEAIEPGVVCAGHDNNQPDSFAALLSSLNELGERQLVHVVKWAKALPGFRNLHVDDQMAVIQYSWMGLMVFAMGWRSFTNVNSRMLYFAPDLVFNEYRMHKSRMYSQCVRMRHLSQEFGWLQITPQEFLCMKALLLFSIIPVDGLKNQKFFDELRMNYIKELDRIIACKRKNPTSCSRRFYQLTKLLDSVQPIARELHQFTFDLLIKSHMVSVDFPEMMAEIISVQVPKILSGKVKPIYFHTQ
Summary of the method: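 MDA-kb2 cells, 3,000/well, rested 5hr at 37C/0% CO2 → nilutamide 3.0uM final or buffer → compounds, 15 conc. → 16hr at 37C → ONE-Glo, 30min RT → luminescence.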
% is set by controls: 0 for no effect and ±100 for the full control effect.

CC(C#N)(CCC(=O)O)N=NC(C)(C#N)CCC(=O)O (centres undefined)
inactive: Potency [1] | Potency [2] | Potency [3] | outcome [4] | outcome [5] | outcome [6] | Potency [7]

O=CN(CCO)CCO
inactive: Potency [1] | Potency [2] | Potency [3] | outcome [4] | outcome [5] | outcome [6] | Potency [7] | Potency [8]

O=C(c1ccccc1)C1(O)CCCCC1
inactive: Potency [1] | Potency [2] | Potency [3] | outcome [4] | outcome [5] | outcome [6] | Potency [7] | Potency [8]

NC(=O)Cc1cccc2ccccc12
inactive: Potency [1] | Potency [2] | Potency [3] | outcome [4] | outcome [5] | outcome [6] | Potency [7] | Potency [8]

CCCCCCCCCCCCSC
inactive: Potency [1] | Potency [2] | Potency [3] | outcome [4] | outcome [5] | outcome [6] | Potency [7] | Potency [8]

C=C(C)C(=O)OCCOCCOCCOCCOC(=O)C(=C)C
inactive: Potency [1] | Potency [2] | Potency [3] | outcome [4] | outcome [5] | outcome [6] | Potency [7] | Potency [8]

CC(=O)Nc1ccc(OCC(O)CNC(C)C)cc1 (centres undefined)
inactive: Potency [1] | Potency [2] | Potency [3] | outcome [4] | outcome [5] | outcome [6] | Potency [7] | Potency [8]

CCC(C)(CN(C)C)OC(=O)c1ccccc1 (centres undefined)
inactive: Potency [1] | Potency [2] | Potency [3] | outcome [4] | Potency [7]

CCCCCCC#CC(=O)OC
inactive: Potency [1] | Potency [2] | Potency [3] | outcome [4] | Potency [7] | Potency [8]

CC(C)C(=O)OC(=O)C(C)C
inactive: Potency [1] | Potency [2] | Potency [3] | outcome [4] | outcome [5] | outcome [6] | Potency [7] | Potency [8]

CC(C)CC(C)(N)C#N (centres undefined)
inactive: Potency [1] | Potency [2] | Potency [3] | outcome [4] | outcome [5] | outcome [6] | Potency [7] | Potency [8]

CC(=O)OCC(=O)[C@@]1(O)[C@H](C)C[C@H]2[C@@H]3CCC4=CC(=O)C=C[C@]4(C)[C@@]3(F)[C@@H](O)C[C@@]21C
inactive: Potency [1] | Potency [2] | Potency [3] | outcome [4] | outcome [5] | outcome [6] | Potency [7]

CN(C)CCCCCCN(C)C
inactive: Potency [1] | Potency [2] | Potency [3] | outcome [4] | outcome [5] | outcome [6] | Potency [7] | Potency [8]

CC1=C(C/C=C(\C)CCC[C@H](C)CCC[C@H](C)CCCC(C)C)C(=O)c2ccccc2C1=O
inactive: Potency [1] | Potency [2] | Potency [3] | outcome [4] | outcome [5] | outcome [6] | Potency [7]

C[C@H]1[C@H](NC(=O)/C(=N/OC(C)(C)C(=O)O)c2csc(N)n2)C(=O)N1S(=O)(=O)O (stereo in doubt)
inactive: Potency [1] | Potency [2] | Potency [3] | outcome [4] | outcome [5] | outcome [6] | Potency [7] | Potency [8]

CC1=CC(=O)[C@H]2C[C@@H]1C2(C)C
inactive: Potency [1] | Potency [2] | Potency [3] | outcome [4] | outcome [9] | Potency [7] | Potency [8]

CN1CC(=O)N/C1=N/C(=O)Nc1cccc(Cl)c1
inactive: Potency [1] | Potency [2] | Potency [3] | outcome [4] | outcome [5] | outcome [6] | Potency [7] | Potency [8]

Nc1ccncc1N
inactive: Potency [1] | Potency [2] | Potency [3] | outcome [4] | outcome [5] | outcome [6] | Potency [7]

O=Cc1cccc(Br)c1
inactive: Potency [1] | Potency [2] | Potency [3] | outcome [4] | outcome [5] | outcome [6] | Potency [7] | Potency [8]

CCN1CCOCC1
inactive: Potency [1] | Potency [2] | Potency [3] | outcome [4] | Potency [7] | Potency [8]

C[C@@H]1CCC[C@H](C)N1
inactive: Potency [1] | Potency [2] | Potency [3] | outcome [4] | outcome [5] | outcome [6] | Potency [7] | Potency [8]

CCC(=O)OCc1ccccc1
inactive: Potency [1] | Potency [2] | Potency [3] | outcome [4] | outcome [5] | outcome [6] | Potency [7]

NC(=O)N1c2ccccc2CC(=O)c2ccccc21
inactive: Potency [1] | Potency [2] | Potency [3] | outcome [4] | outcome [5] | outcome [6] | Potency [7] | Potency [8]

Cc1ncc([C@@H](CCCCCCc2ccc3c(n2)NCCC3)CC(=O)O)cn1
inactive: Potency [1] | Potency [2] | Potency [3] | outcome [4] | outcome [9] | Potency [8]

O=C(O)CNC(=O)c1ccccc1
inactive: Potency [1] | Potency [2] | Potency [3] | outcome [4] | outcome [5] | outcome [6] | Potency [7] | Potency [8]

CC(C)(C)OC(=O)c1cccc(N)c1
inactive: Potency [1] | Potency [2] | Potency [3] | outcome [4] | outcome [5] | outcome [6] | Potency [7]

CC1(C)[C@@H]2CC[C@@]1(C)[C@H](O)C2
inactive: Potency [1] | Potency [2] | Potency [3] | outcome [4] | outcome [5] | outcome [6] | Potency [7] | Potency [8]

O=C1CCCCCCCCCCCCCCO1
inactive: Potency [1] | Potency [2] | Potency [3] | outcome [4] | outcome [5] | Potency [7] | Potency [8]

C=CN1CCCCCC1=O
inactive: Potency [1] | Potency [2] | Potency [3] | outcome [4] | outcome [5] | outcome [6] | Potency [7] | Potency [8]

C1CCC2=NCCCN2CC1
inactive: Potency [1] | Potency [2] | Potency [3] | outcome [4] | outcome [5] | outcome [6] | Potency [7] | Potency [8]

O=C1NC(=O)C2CC=CCC12 (centres undefined)
inactive: Potency [1] | Potency [2] | Potency [3] | outcome [4] | outcome [5] | Potency [7] | Potency [8]

CCO[Si](OCC)(OCC)c1ccccc1
inactive: Potency [1] | Potency [2] | Potency [3] | outcome [4] | outcome [5] | outcome [6] | Potency [7]

CCCCCCCCN1CCCC1=O
inactive: Potency [1] | Potency [2] | Potency [3] | outcome [4] | outcome [5] | outcome [6] | Potency [7] | Potency [8]

CCCCCC(C)N (centres undefined)
inactive: Potency [2] | Potency [3] | Potency [10] | outcome [4] | outcome [5] | outcome [6] | Potency [7] | Potency [8]

CCCCN1C=CN(C)C1
inactive: activity change, negative = cytotoxicity [2] 0.886% [at 19 µM] | activity change, negative = cytotoxicity [3] 2.46% [at 19 µM] | activity change, negative = cytotoxicity [4] -4.66% [at 19 µM] | activation [9] 0.706% [at 19 µM] | cAMP activity change [5] -4.22% [at 18.9 µM] | activity change, negative = inhibition [6] 1.39% [at 19 µM] | activity change, negative = cytotoxicity [7] 0.508% [at 19 µM]

CNCCO
inactive: Potency [1] | Potency [2] | outcome [4] | outcome [5] | outcome [6] | Potency [7] | Potency [8]

C[C@@H]1C[C@H]2[C@@H]3C[C@H](F)C4=CC(=O)C(Cl)=C[C@]4(C)[C@@]3(F)[C@@H](O)C[C@]2(C)[C@@]1(O)C(=O)CO
active: Potency [10] 4.7 nM
inactive: Potency [2] | Potency [3] | outcome [4] | outcome [9] | outcome [5] | outcome [6] | Potency [7]

C=C(C)C(=O)OCC1CCCO1 (centres undefined)
inactive: Potency [1] | Potency [2] | Potency [3] | outcome [4] | Potency [7] | Potency [8]

CC(C)CCCO
inactive: Potency [1] | Potency [2] | outcome [4] | outcome [9] | outcome [5] | outcome [6] | Potency [7] | Potency [8]
